Measured values taken from ChEMBL document CHEMBL4513216, “Probing the Open Global Health Chemical Diversity Library for Multistage-Active Starting Points for Next-Generation Antimalarials” (ACS Infect Dis, 2020).
Hit rate of the full screen: of about 69,000 compounds, about 8,600 (12%) showed an effect of 50% or more. Only a selection was taken, and strong results are over-represented in it overall.

The compounds below were run on Plasmodium berghei (assay: Screen against P. berghei liver stage (PbLuc), transformed with Luciferase, at 10uM). Details: tested at 10 uM.
Format: functional, HepG2
For `CN(C)C(=O)CN1CCC2(CC1)COc1ccccc1S(=O)(=O)N(C)C2`, the INHIBITION was 17.4%. With `COc1cccc(S(=O)(=O)CCN2CCCCC2)c1` the INHIBITION was -11.1%. For `CCn1c(C)nnc1SCCNc1nc(C)nc2c1cnn2C`, the INHIBITION was 26.7%. `CN1C[C@H](c2ccccc2)[C@H]2CN(C(=O)Cc3cccc(O)c3)CC[C@H]21` was tested, and the INHIBITION was 43.7%. `Cn1nccc1C1CCN(Cc2cnn(-c3ccccc3)n2)CC1` showed an INHIBITION of 81.2%. With `Cc1cccnc1CNCC1(O)CCCN(CC2CCC2)C1=O` (stereo not given) the INHIBITION was 9.96%. With `CC(C)(C)c1coc([C@@H]2COCCN2Cc2ccccc2)n1` the INHIBITION was 3.25%. Work on `COc1ccc(OC)c(C2CCN(c3ccc4cc[nH]c4n3)C2)c1` (stereo not given) yielded an INHIBITION of 79.2%. `CN(Cc1ccco1)C(=O)CN1CCCC1Cn1cncn1` (stereo not given) was tested, and the INHIBITION was -4.16%. Work on `Cc1ccc(C)c(OCCN2CCC(N3CCNC3=O)CC2)c1` yielded an INHIBITION of 38.1%. For `CN(CCn1cccn1)C1CCCN(Cc2noc(C3CC3)n2)C1` (stereo not given), the INHIBITION was 39.7%. For `CC(C)Cc1ccc(S(=O)(=O)Nc2ccc(=O)n(C)c2)cc1`, the INHIBITION was 88.5%. In the case of `CC(C)NC(=O)N1CC[C@@H](N(C)C)[C@@H]1Cc1ccncc1`, the INHIBITION was 28.2%. `Cc1cc(C)c(CNCC(O)c2ccc(F)c(F)c2)c(C)c1` (stereo not given) showed an INHIBITION of -20.3%. For `CC(C)c1nc(CN2CCCN(Cc3nnc(C4CC4)o3)CC2)no1`, the INHIBITION was -33.5%. In the case of `Cc1ncc(C(=O)OCC2CCN(c3ccccc3)C2)s1` (stereo not given), the INHIBITION was 58.5%. For `CC(=O)N1CCCC(c2nc(N(C)C)ncc2-c2ccccc2)C1` (stereo not given), the INHIBITION was 9.98%. `O=C(NCCCC(=O)N1Cc2ccccc2C1)NCc1cccnc1` was tested, and the INHIBITION was 66.3%. In the case of `Cn1cc(CCNC(=O)c2cc3ccccc3nc2N2CCCC2)cn1`, the INHIBITION was 59.4%. For `CCCn1cc(NC(=O)c2ccc(S(=O)(=O)CC)cc2)ccc1=O`, the INHIBITION was 60.3%. With `Cc1nc(CN2CCCCC2CCc2cccs2)co1` (stereo not given) the INHIBITION was 24.9%. For `Cc1c[nH]nc1C1CCCCN1C(=O)CCn1nccc1C` (stereo not given), the INHIBITION was 57.5%. `Cc1ccc(N2CC3(COCCN(Cc4cnn(C)c4)C3)OCC2=O)s1` (stereo not given) showed an INHIBITION of 31.7%. In the case of `CNC(=O)CN1CC[C@H]2CN(C(=O)c3ccccc3C)C[C@H]2C1`, the INHIBITION was -28%. `COc1cc(CN2CCCC2)ccc1OC12CCCN(CC1)C2` (stereo not given) gave an INHIBITION of -14.7%. Work on `Cc1c(CN2CCC(C(=O)O)(n3ccnc3)CC2)oc2ccccc12` yielded an INHIBITION of 15.1%. Compound `COc1cc2c(cc1CNCc1cccnc1-n1cccn1)OC(C)C2` (stereo not given) has an INHIBITION of 68.9%. With `COc1ccc(S(=O)(=O)N2CCN(C)c3ncccc3C2)cc1` the INHIBITION was 42.1%. `COc1cccc(CNc2c(C)nn(C(C)C)c2C)c1` showed an INHIBITION of 31.3%. With `O=C(NC1CC1)c1cc(C(F)(F)F)cc(C(F)(F)F)n1` the INHIBITION was -14.3%. In the case of `CC(=O)Nc1nc(C2CCCN(C(=O)CN(C)C)C2)cs1` (stereo not given), the INHIBITION was 8.72%. With `COCC[C@]1(O)CCN(CC(=O)NCc2ccccn2)C[C@H]1C` the INHIBITION was 25.4%. Work on `O=C(NC1CCCC1)N1C[C@H]2CN(c3ccccn3)C[C@@]2(C(=O)O)C1` yielded an INHIBITION of 6.27%. `Cc1nc(CN(C)C2CCN(Cc3nc4ccccc4n3C)C2)no1` (stereo not given) showed an INHIBITION of 48.2%. With `CS(=O)(=O)N1C[C@@H](NC(=O)c2ccno2)[C@@H]2OCCC[C@@H]21` the INHIBITION was 36.7%. `COc1ccccc1CCNC(=O)CC1(Cn2cnnn2)CCCCC1` gave an INHIBITION of 48.2%. In the case of `COCC(=O)N1CCC2(CCc3ccc(F)cc32)CC1`, the INHIBITION was -30%. Compound `CN(CCc1ccccn1)C(=O)C(O)c1cc(Cl)cc(Cl)c1` (stereo not given) has an INHIBITION of 10.1%. In the case of `CN1CCO[C@@H]2CN(S(=O)(=O)c3ccccc3)C[C@@H]2C1`, the INHIBITION was 25.6%. `O=C(Cc1cccnc1)NCCSc1ccccc1F` showed an INHIBITION of -11.6%. For `Clc1cncc(NCc2cccc(COC3CCOCC3)c2)n1`, the INHIBITION was -16.8%. `CC(C)(C)c1cnc(CN2CCC(NC(=O)Nc3ccccc3)CC2)o1` gave an INHIBITION of 39.4%. With `Cc1cnn(CC2CN(CCCc3nc4ccccc4o3)CCO2)c1` (stereo not given) the INHIBITION was -12.1%. In the case of `CN[C@@H]1CCC[C@@H](Oc2ccccc2Oc2ccc(C)cc2)[C@@H]1O`, the INHIBITION was 60.2%. For `COc1ccsc1C(=O)N1CCCC(n2nc(C)cc2C)C1` (stereo not given), the INHIBITION was -5.25%. With `COC(=O)CC(c1ccc(OC)c(O)c1)c1oc(C)cc(=O)c1O` (stereo not given) the INHIBITION was 3.31%. With `CCc1nc2n(n1)CCCC2NC(=O)Nc1cc(OC)ccc1C` (stereo not given) the INHIBITION was 13.5%. For `COCCN1CCN(C(=O)C(c2cccc(F)c2)N(C)C)CC1` (stereo not given), the INHIBITION was 41.5%. `COc1ccccc1CNC(=O)COc1c(C)n(C)ccc1=O` showed an INHIBITION of 53.6%. `O=C(NCc1ccc2nonc2c1)C1CCN(C(=O)C2CCC2)CC1` was tested, and the INHIBITION was -119%. Work on `COCC1CC2(CCN(C(N)=O)CC2)CN1Cc1csc(C)n1` (stereo not given) yielded an INHIBITION of 41%. With `CSc1[nH]nc(NC(=O)c2ccccc2)c1C#N` the INHIBITION was 23.1%. With `C[S+]([O-])c1ccc(CNc2ccc(F)cc2OC(F)F)cc1` (stereo not given) the INHIBITION was 38.5%. For `Cc1ncc(CN2CCCC(c3nc4ccccc4n3C(C)C)C2)s1` (stereo not given), the INHIBITION was -21.4%. `CC(=O)N(Cc1ncc(C(C)C)o1)C1CCN(CCC#N)C1` (stereo not given) was tested, and the INHIBITION was -6.865%. For `NC1CCN(c2nccn3c(=O)[nH]nc23)CC1`, the INHIBITION was 48.2%. Compound `CC(C)CN1C[C@@H](C(=O)O)C[C@@H](C(=O)NCc2ccncc2)C1` has an INHIBITION of 2.79%. With `COC(=O)CCC(=O)N1CCc2nc(C(=O)N(C)C)sc2CC1` the INHIBITION was 79.2%. Compound `Cc1csc2nc3n(c(=O)c12)CCN(Cc1c[nH]cn1)CC3` has an INHIBITION of 17.1%. `Cc1cccc(-n2nnnc2C2(NCc3ccco3)CCCCC2)c1` was tested, and the INHIBITION was 28.7%. `CN(C)CCCNC(=O)c1ccc(Cl)cc1Cl` gave an INHIBITION of 16%. `CCC1CCCN(S(=O)(=O)c2cnc3onc(C)c3c2)C1` (stereo not given) gave an INHIBITION of 9%. With `O=C(Cc1cn2ccsc2n1)N1CCCC(n2cccn2)C1` (stereo not given) the INHIBITION was -1.12%. With `CC(=O)N1CCOCC2(CN(Cc3ccc(C)o3)CCO2)C1` (stereo not given) the INHIBITION was 26.7%. `CCN(CC)c1nc(C)cc(C(=O)Nc2cccc(C(N)=O)c2)n1` gave an INHIBITION of 25.3%. `NCC1CN(C(=O)c2cccc(-n3cccn3)c2)CCO1` (stereo not given) gave an INHIBITION of 40.5%. Compound `CC(NCc1ccccc1Cl)c1ccc2[nH]c(=O)[nH]c2c1` (stereo not given) has an INHIBITION of 40.9%. Work on `Cc1ncncc1C(=O)N1CCCC(n2ccnc2C)C1` (stereo not given) yielded an INHIBITION of -20.1%. In the case of `CC(C)c1ncc2c(n1)CN(CC(=O)Nc1ccc(Cl)cn1)CC2`, the INHIBITION was 0.914%. In the case of `CN(C)CC1[C@H]2CN(C(=O)c3cc(=O)[nH]c4ccc(F)cc34)C[C@@H]12` (stereo not given in full), the INHIBITION was 43%. Work on `NC(=O)C1CCN(CC(=O)N(Cc2ccccc2)Cc2nccs2)CC1` yielded an INHIBITION of 2.15%. Work on `CC(C)(N)C(=O)N1CCC(c2nccnc2Oc2ccccc2F)CC1` yielded an INHIBITION of 63.4%. `O=C(c1cnc(O)c(Cl)c1)N1CCCC(c2nccs2)C1` (stereo not given) was tested, and the INHIBITION was 26.9%. For `Cc1cnn(CCNCc2nnc(-c3ccccc3)o2)c1`, the INHIBITION was 31.3%. In the case of `Cc1cc(NC(=O)N2CCCC2C(=O)NC2CC2)c2ncccc2c1` (stereo not given), the INHIBITION was 22.6%. Work on `COCCn1cnnc1CN(C)c1nc(N)nc2c1CCCC2` yielded an INHIBITION of 23.3%. Work on `O=C(CC1CC1)NC[C@]12COC[C@H]1CN(c1ncccn1)C2` yielded an INHIBITION of 88%. Work on `CN(Cc1cnn(-c2ccccc2)n1)CC1CCCN1c1cccnn1` (stereo not given) yielded an INHIBITION of 58.3%. `NCc1ccc(Oc2cccc(Cl)c2Cl)nc1` gave an INHIBITION of 28.7%. `CN1CCCNC(=O)C12CCN(C(=O)c1ccc3[nH]cnc3c1)CC2` showed an INHIBITION of 20.2%. With `CN(Cc1ccc(Br)c2cccnc12)S(C)(=O)=O` the INHIBITION was -17.85%. In the case of `Cc1nccn1-c1ccc(NS(=O)(=O)c2cnn(C(C)C)c2)cn1`, the INHIBITION was -2.97%. `CC(=O)NCCC(Cc1ccccc1)c1ccco1` (stereo not given) gave an INHIBITION of -24.6%. With `COc1c(C2CCCN2CC(=O)Nc2ccncc2)c(C)nn1C` (stereo not given) the INHIBITION was 21.6%. `O=C1CN(C(=O)C2CCCCC2)CC(O)CN1Cc1ccco1` (stereo not given) gave an INHIBITION of -11.1%. With `O=C(NCC1COCc2c(-c3cccnc3)nnn2C1)c1cccs1` (stereo not given) the INHIBITION was 43.2%. `Cc1cc(C)c(CNC(=O)C(C)Oc2ccccc2C#N)c(=O)[nH]1` (stereo not given) was tested, and the INHIBITION was 37.9%. For `CN1[C@@H]2CC[C@H]1CN(C(=O)c1nnc3n1CCCC3)CC2`, the INHIBITION was -151%. `Cc1ncc(-c2ccnc(N3CCCCC3)n2)c(=O)[nH]1` showed an INHIBITION of 28.6%. With `O=C(NS(=O)(=O)Cc1ccc(F)cc1)C1CCOc2ccccc21` (stereo not given) the INHIBITION was 50.7%. In the case of `O=C(c1ccco1)N1CCCC2(CN(Cc3cccs3)CCO2)C1` (stereo not given), the INHIBITION was 2.02%. Work on `O=S(=O)(c1cccc(F)c1)N1CCCCC1c1ccn[nH]1` (stereo not given) yielded an INHIBITION of 27.8%. Compound `O=C1NC2(CCN(Cc3ccoc3)CC2)CC1c1ccncc1` (stereo not given) has an INHIBITION of 32.4%. With `COc1cc(Br)c(CNC(C)c2nnc3n2CCC3)cc1OC` (stereo not given) the INHIBITION was 47.1%. With `Cc1nc(CN2CCO[C@@H]3CN(Cc4nccs4)C[C@@H]3C2)cs1` the INHIBITION was 3.69%. `[O-][S+](Cc1c(F)cccc1Cl)Cc1nnnn1C1CC1` (stereo not given) showed an INHIBITION of 19.8%. In the case of `Cc1ccc(CN(C)Cc2nc3ccc(F)cc3[nH]2)cn1`, the INHIBITION was 44.2%. `Cn1nnc2c(N3CC(C(=O)NCc4cccs4)C3)ncnc21` gave an INHIBITION of -37.2%. For `C[C@@H]1CN2C[C@H](O)CC2CN1Cc1ccc2nccnc2c1` (stereo not given in full), the INHIBITION was 28.5%. With `O=C(NCC(O)COc1ccccc1)Nc1nncs1` (stereo not given) the INHIBITION was 53.1%. In the case of `O=C(CC1CC1)N1CCC2(CC1)CN(c1cccnc1)C(=O)CO2`, the INHIBITION was 30.3%. With `Cc1ccccc1-c1noc(CN2CCc3nn(C)c(=O)cc3C2)n1` the INHIBITION was 7.08%. For `CCn1nc(CC(C)C)cc1C(=O)NCC(F)(F)F`, the INHIBITION was 15.4%. `Cc1nccc(NCc2cncc3c2CCN(S(C)(=O)=O)C3)n1` showed an INHIBITION of 59.3%. `Cn1cc(C(=O)N2CC[C@@H]3[C@@H]2CCN3Cc2cccc(C#N)c2)cn1` gave an INHIBITION of 41.6%. `CN(Cc1ccccc1)CC1(O)CCCN(CCC2CCCCC2)C1=O` (stereo not given) was tested, and the INHIBITION was 63.7%. With `Cc1cc(NCc2ccccc2)nc2[nH]nc(N)c12` the INHIBITION was -0.232%. In the case of `CS(=O)(=O)NC1CC(=O)N(c2ccccc2Cl)C1` (stereo not given), the INHIBITION was 28.7%. With `O=C(CCn1ccnc1)N1CC[C@H](Oc2ccc(F)cc2)[C@@H](O)CC1` the INHIBITION was 32.05%. `CCCSc1ncc(-c2nccn2CCC(N)=O)cn1` gave an INHIBITION of 53.3%.
